Source: PubChem BioAssay
The entries come from a sample that favours hits as a whole.
KDM5B inhibitor – Primary screen for KDM5B Histone Demethylases FDH-coupled qHTS | KDM5B demethylase, FDH-coupled NADH fluorescence (FDH is formaldehyde dehydrogenase) | Lysine-specific demethylase 5B (Homo sapiens), Q9UGL1 | 220,000 tested, 2.6% active | Potency, µM (doses to about 57.7 µM), usual class: inhibitors; active means well fitted inhibition curve with a large enough effect; further: nearly all actives have a fitted effect of over 70% in size
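qHTS format, multiple compound concentrations. Buffer 50 mM HEPES pH 7.5/0.01% Tween-20; 200 nM KDM5BΔAP final; 10 min compound preincubation; substrate-mix levels 12.5 µM peptide, 25 µM α-KG, 0.25 mM NAD⁺; 30 min RT; ΔRFU.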
Hits are given with their value; . = inactive.

SMILES	KDM5B inhibitor
Cc1ccc(NC(=O)c2cc(C3CC3)nc3ccccc23)c(C)c1	.
COC(=O)[C@@H]1Cc2c([nH]c3ccccc23)C2CCC(=O)N21 (stereo not given in full)	.
Cc1n[nH]c(C)c1S(=O)(=O)N(CC(=O)NCc1ccc(F)cc1)c1ccc(C(C)C)cc1	.
CC(=O)NC1(C#N)CCCCC1	.
CCOc1ccccc1NC(=O)c1cc2c(=O)n3ccccc3nc2n1C	.
O=C(NCc1nnc2cc(-c3nc(C4CC4)no3)ccn12)C1CCC1	25µM
COCc1ccc2c(c1)c(OC(C)(C)C(N)=O)nn2CCC(C)C	32µM
CC(C)Oc1ccc(C(=O)NC2CCN(Cc3ccccc3)CC2)cc1	.
Cc1ccc(C(c2ccc([N+](=O)[O-])cc2)c2ccc(C)s2)s1	.
CN(C)C[C@@H]1CN(c2ccncn2)C[C@H]1NC(=O)Cc1cccs1	.
COc1ccc2c(c1)C(C[C@H]1CN(C(=O)C3CC3)CC[C@H]1CC(=O)O)=NCC2	40µM
COc1ccccc1Cn1c(-c2ccccc2)nc(C)c(CCO)c1=O	.
O=C(c1ccc(Cl)cc1)N1CC2(CCN(Cc3c[nH]c4ccccc34)CC2)Cc2ccccc21	.
CN(C)S(=O)(=O)c1cccc(NC(=O)c2ccccc2Oc2ccccc2)c1	.
Cc1ncc2n1C(=O)N(C1CCN(Cc3ccc(F)cc3)CC1)C2	.
O=C(NC1CCCCCC1)c1cc(-c2ccccn2)nc2c(Cl)cccc12	.
O=C(Nc1ccc(C(F)(F)F)oc1=O)c1ccccc1	.
O=C(c1cc2ccccc2[nH]1)N1CCC(C(=O)N2CCCCCC2)CC1	.
CCC(=O)N1CCN(c2oc(/C=C/c3ccccc3Cl)nc2C#N)CC1	.
Cc1noc([C@@H](C)NC(=O)Nc2ccc(Cl)cc2)c1C(=O)O	40µM
CN(C)c1ccc(C(=O)N2CCN(C(=O)c3ccc(N(C)C)cc3)[C@H](C(=O)N[C@H](Cc3c[nH]c4ccccc34)C(N)=O)C2)cc1	28.2µM
O=C1Nc2ccc(-c3ccc(Cl)cc3)cc2C(=O)N2CCN(C(=O)NC3CCCCC3)C[C@H]12	.
CN(C)C1(CNC(=O)c2ccc(NC(=O)c3ccco3)cc2)CCCCC1	.
COC(=O)c1ccccc1NC(=O)N1CCC[C@@H](O)[C@H](NC(=O)c2ccc(OCc3c(C)noc3C)cc2)C1	22µM
CCn1c(CNC(=O)c2ccc3c(c2)OCO3)nnc1SCC(=O)c1ccc(OC)cc1	.
SMILES	KDM5B inhibitor
CC1(C(=O)Nc2ccccc2)CCc2cnc(N3CCOCC3)nc21 (stereo not given)	35µM
COC(=O)CC1C(=O)NCCN1C(=O)c1n[nH]c2c1CCCC2 (stereo not given)	.
Clc1ccccc1C1(c2ccnc(NCc3ccncc3)n2)CCNCC1	.
O=C(CSc1ncc(-c2ccc(F)cc2)o1)Nc1cccc(Cl)c1	.
CCNC(=O)N1CC[C@@H](CC(=O)O)[C@@H](CC2=NCCc3ccc(C)cc32)C1	.
COC(=O)C(NC(=O)c1ccc(OC)cc1)(Nc1nc(C2CC2)cs1)C(F)(F)F (stereo not given)	.
Cc1cc(C)c(CNC(=O)c2cc(-c3ccccc3C)cc3c2OCCN3C(C)C)c(=O)[nH]1	32µM
CC(Oc1c(F)c(F)c(F)c(F)c1F)C(=O)c1c[nH]c2ccccc12 (stereo not given)	.
COc1ccc(CCNC(=O)C2CC(=O)N(c3n[nH]c4ccccc34)C2)cc1OC (stereo not given)	.
CNc1ncccc1C(=O)N1CCc2nc(-c3cn[nH]c3)[nH]c2C1	28µM
CCc1nc2ccccc2c(NC(=O)CN2CCN(c3ccccc3)CC2)c1C	.
Cc1ccc(NC(=O)c2cc3ccc(O)cc3oc2=O)cc1	.
CC(C)C[C@@H]1N[C@H](C(=O)N2CCOCC2)Cc2cn(CC3CC3)c3cccc1c23	35µM
CCN(Cc1ccncc1)C(=O)CCC[C@@H]1[C@H]2CCCN3CCC[C@@H](CN1Cc1cccnc1)[C@@H]23	28.2µM
CN(Cc1ccc(-c2ccc(Cl)cc2)o1)C(=O)CNC(=O)c1ccccc1	.
CCc1cccc2c(C(CC(=O)N3CCCC3)c3ccc(Cl)c(Cl)c3)c[nH]c12 (stereo not given)	.
FC(F)(F)c1cccc(NC(=S)NCc2cccs2)c1	.
CCS(=O)(=O)CC(=O)O	.
O=C(/C=C/c1ccc2ccccc2c1)c1ccc(F)cc1F	.
CCC1(c2ccc(NC(=O)c3cc(OC)c(OC)c(OC)c3)cc2)CCC(=O)NC1=O (stereo not given)	.
CCOC(=O)c1c(C)sc2c1OC(N)=C(C#N)C21C(=O)N(Cc2cccc(F)c2)c2ccccc21 (stereo not given)	.
O=C(Nc1ccc2ncnc(N3CCCCC3)c2c1)c1ccc(F)cc1	.
COc1cccc(-c2cc(-c3c(C)noc3C)cc3c2C(=O)N(C)C3=O)c1OC	.
CC1C(=O)CCN(CCO)C1C (stereo not given)	.
CC(OC(=O)c1nn(C)c(=O)c2ccccc12)C(=O)c1c[nH]c2ccccc12 (stereo not given)	.
CCCC(=O)N(CC)CCc1ccccc1	.
O=C(COc1ccc(S(=O)(=O)NC2CCCCC2)cc1)NCc1ccccc1	.
O=C(NCC1CC1)c1ccc2c(c1)OCCN(c1ccccc1)C2	.
